High-throughput results (PubChem BioAssay)
Most compounds without a hit are left out; they make up all but 2.9% or so of the library.
KLK7 zymogen act: proKLK7 (human) activation, primary screen; purified proKLK7, EDANS-DABCYL substrate fluorescence; 100% is mature enzyme control, 0% vehicle; activation, % at 7 µM; hit rate 0.9% among 370,000; AID 652039;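 active = activation above the mean of all tested compounds plus 3 SD, computed per campaign excluding outliers beyond control limits, cut at about 13% in these data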
Target sequence (P49862 whole entry, looked up): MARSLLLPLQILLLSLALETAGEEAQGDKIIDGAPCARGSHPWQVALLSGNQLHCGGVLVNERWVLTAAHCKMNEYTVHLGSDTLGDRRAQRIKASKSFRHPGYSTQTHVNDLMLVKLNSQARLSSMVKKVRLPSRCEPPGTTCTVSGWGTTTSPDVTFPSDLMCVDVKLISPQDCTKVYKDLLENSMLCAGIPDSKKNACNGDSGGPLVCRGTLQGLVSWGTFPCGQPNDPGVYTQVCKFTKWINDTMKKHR
GAA850 FXN act: frataxin GAA850 promoter activation; HEK293 lucGAA850 FXN promoter luciferase reporter, 24 h; percent of 10 µM SAHA response; activation, % at 6 µM; hit rate 0.56% among 360,000; AID 540364;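 active = activation above the average of all compounds screened plus 3 SD, cutoff fixed separately per campaign, cut at about 7.5% in these data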;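 note: 0% = DMSO wells and 100% = 10 µM SAHA wells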
FAS-TE inh: blocks the thioesterase domain of human fatty acid synthase; hit rate 0.67% among 360,000; recombinant FAS-TE, OMFH fluorogenic substrate, fluorescence endpoint; P49327; inhibition, % at 15 µM;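 active = compounds whose normalised, plate-corrected inhibition of enzyme fluorescence in the single-dose primary screen is 50% or more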;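 note: 0% = DMSO with enzyme and 100% = substrate without enzyme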
SMARCA2 activ: SMARCA2 function activation, primary screen | AID 652017 | activation, % at 9.1 µM | MG213 cells, MMTV-luciferase reporter, dexamethasone, overnight | hit rate 1% among 370,000; in the data active = activation above about 7.8%;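 note: 0% = vehicle wells and 100% = reference activator wells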
SMARCA2 act conf: confirmation of SMARCA2 (BRM) function activators. activation, % at 9.1 µM. MG213 cells, MMTV-luciferase with dexamethasone, luminescence, overnight; MG213 cells expressing E1A, Rb sequestered; DMSO wells 0%, reference activator 100%. AID 652260. shares compounds with SMARCA2 activ. hit rate 30% among 3,500;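 active = activation above its plate's cutoff, the mean activation of tested wells plus 3 SD, cut at about 7.9% in these data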
VP16 Luc act: counter-screen for SMARCA2 activators: GAL4-VP16 luciferase reporter activation; shares compounds with SMARCA2 activ; HEK293 GAL4-VP16 pG5luc reporter, luciferase luminescence; scaled: DMSO wells 0%, SAHA wells 100%; activation, % at 9.1 µM; hit rate 41% among 3,500;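 active = activation above the solvent-only control well mean plus 3 SD, averaged across control plates, cut at about 5.2% in these data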
The depositor's hits bear a star; . = not tested or not shown.

SMILES	KLK7 zymogen act	GAA850 FXN act	FAS-TE inh	SMARCA2 activ	SMARCA2 act conf	VP16 Luc act
Fc1ccc(/C=C\c2nccc3c2[nH]c2ccccc23)cc1	-19	6	36	16*	4	3
Cc1nn(C)cc1CN(C)Cc1c(C(=O)N(C)Cc2ccccc2)nc2ccccn12	0	0	-7	-1	.	.
COC(=O)CC1C(=O)NCCN1C(=O)c1ccc([N+](=O)[O-])cc1 (centres undefined)	0	1	-7	10.0*	5	0
Cc1csc(NC(=O)CSc2ccc(-c3ccccn3)nn2)n1	0	2	-3	-1	.	.
COc1ccc(Nc2cc(C)nc(NCc3ccccc3)n2)cc1	0	0	-2	-4	.	.
Cc1ccc2nc(-c3cccc(Br)c3)c(Cc3ccccc3)n2c1	-2	.	7	10*	2	5
CCSc1nnc(NC(=O)c2csc(C)c2)s1	0	1	-5	8.1*	5	8.8*
COc1cc(OC)c(C(=O)O/N=C(\N)c2ccccc2)cc1OC	0	1	0	8.6*	3	2
CCSc1nncn1/N=C/c1ccc(OC)c(OC)c1	1	3	-6	3	.	.
Cc1cc(/C(N)=N/OC(=O)c2ccc(Cl)cc2)no1	0	3	-3	4	.	.
COc1cc2c(cc1OC)C(c1cc3ccc(C)cc3[nH]c1=O)N(C(=O)c1ccco1)CC2 (centres undefined)	0	2	0	11*	0	1
CCOc1cc(C2Nc3ccccc3C(=O)N2c2ccccc2)c(Br)cc1OCC(=O)O (centres undefined)	7	1	-2	-1	.	.
C(=C\n1nnc2ccccc21)/c1ccccn1	0	2	-9	8.7*	8	10*
Cc1ccc(/C=C\c2nccc3c2[nH]c2ccccc23)cc1	-1	6	38	10*	8	8.1*
CCCCCn1nnnc1C1(C)CCSCC(=O)N1Cc1ccco1 (centres undefined)	0	.	.	8.4*	-1	-1
CCC(C)C(NC(=O)C1CCC(C)CC1)C(=O)Nc1ccc(OC)cc1 (centres undefined)	0	-1	-10	-2	.	.
N/C(=N\OC(=O)c1ccc2c(c1)OCO2)c1ccc(Cl)cc1	0	3	-1	8.9*	10*	6.8*
Fc1cccc(C2NN=C(c3ccccc3)S2)c1 (centres undefined)	0	7	3	12*	14*	13*
O=C(OCc1ccc(Br)cc1)c1cccnc1Cl	0	0	10	-1	.	.
COc1ccc(C(=O)Nc2ccc3ccccc3c2)cc1	0	-2	3	4	.	.
Cc1ccc(NC(=O)Nc2ccc3c(c2)OCO3)c(OC(F)F)c1	0	4	2	8.5*	9.0*	9.4*
COc1ccc(NC(=O)C2(C)CCN2Cc2ccc(OC(C)C)cc2)cc1OC (centres undefined)	0	2	0	4	.	.
O=C(COC(=O)c1ccccc1O)Nc1cccc(S(=O)(=O)NC2=NCCCCC2)c1	3	1	-2	1	.	.
COc1ccccc1CNS(=O)(=O)c1ccc2c(c1)CC(C)N2C(=O)C1CCC1 (centres undefined)	0	-1	9	-4	.	.
CCCCCCCCNc1nc(Cl)nc(NCc2ccco2)n1	0	3	-13	11*	0	0
SMILES	KLK7 zymogen act	GAA850 FXN act	FAS-TE inh	SMARCA2 activ	SMARCA2 act conf	VP16 Luc act
CN1CCN(Cc2nc3ccccc3c(=O)n2Cc2nc(-c3ccc([N+](=O)[O-])cc3)cs2)CC1	0	-1	8	17*	44*	2
O=c1c2cccc3c2c(nn1CN1CCOCC1)-c1ccccc1-3	.	4	-2	.	.	.
CC(=O)CCN1C(=O)NC2(CCCc3ccccc32)C1=O (centres undefined)	0	0	-7	4	.	.
CCOc1ccccc1N=Cc1c(O)c2ccccc2oc1=O	-1	-2	-3	-1	.	.
CN(C)c1nn2c(-c3ccccc3)nnc2o1	1	0	-6	8.8*	0	3
O=C(N/N=C1\CCc2ccccc21)c1ccccc1O	0	0	-10	10.0*	5	7.4*
C=CCS/C(N)=N\N=C\c1c(O)ccc2ccccc12	0	7	16	12*	12*	8.7*
Cc1ccc(-c2nc3cc(NC(=O)C(C)C)ccc3o2)cc1	-1	0	-2	6	.	.
Cc1c(C(=O)NC2CC2)oc2ccccc12	0	2	-7	1	.	.
